This note sets out measurements from PubChem BioAssay (EPA / NIEHS).

“And” between values parts separate entries of the source, which are not always exact repeats. Equal entries are not always repeated. A structure can be active in one record and inactive in another. The source made the active and inactive calls. The calls were made as follows: active = hit-call score of the fitted dose curve at least 0.9, where 1 is the maximum; inactive = score below 0.9.

The nature of this test: ATG_PXRE_CIS: Attagene CIS-FACTORIAL HepG2 Assay for human Pregnane X Receptor Element (PXRE) (AID 2282957). The following applies: HepG2 Attagene CIS-FACTORIAL PXRE reporter, mRNA; actives raise or lower the signal. The protocol:
ATG_CIS is a cell-based, multiplexed-readout assay that uses HepG2, a human liver cell line, with measurements taken at 24 hours after chemical dosing in a 24-well plate.ATG_PXRE_CIS is one of 52 assay component(s) measured or calculated from the ATG_CIS assay. It is designed to make measurements of mRNA induction, a form of inducible reporter, as detected with fluorescence intensity signals by Reverse transcription polymerase chain reaction (RT-PCR) and Capillary electrophoresis technology.Data from the assay component ATG_PXRE_CIS was analyzed into 1 assay endpoint. This assay endpoint, ATG_PXRE_CIS, was analyzed with bidirectional fitting relative to DMSO as the negative control and baseline of activity. Using a type of inducible reporter, measures of mRNA for gain or loss-of-signal activity can be used to understand the reporter gene at the transcription factor-level as they relate to the gene NR1I2. Furthermore, this assay endpoint can be referred to as a primary readout, because this assay has produced multiple assay endpoints where this one serves a reporter gene function. To generalize the intended target to other relatable targets, this assay endpoint is annotated to the nuclear receptor intended target family, where the subfamily is non-steroidal.
Human liver HepG2 cells are transiently transfected with multiple reporter transcription units (MRTUs) in 6-well plates using FuGene 6 reagent (Roche; 3 ml FuGene/1 mg DNA). The MRTU constructs are regulated by a cis-regulating element (promoter). […] A major difference between the CIS and TRANS system is that in CIS activities of endogenous TFs are measured, whereas the TRANS assay evaluates changes in activities of exogenous, chimeric NR-Gal4 proteins. […] At the end of 24 hour incubation, total RNA was isolated using TriZol reagent (Invitrogen). The isolated RNA is then reverse-transcribed using oligo(dT) primer and Mo-MLV reverse transcriptase (Invitrogen) with DNAse I (Ambion) treatment for 30 min. The one-tenth of the produced cDNA was amplified by PCR using Taq DNA polymerase (Invitrogen) and two reporter sequence-specific primers. The PCR products were fluorescently labeled by primer extension with 6-arboxyfluorescein (6-FAM) 5'-labeled reporter sequence-specific primer (2 min at 95 C, 20 s at 68 C and 10 min at 72 C) and these products were digested with 5U of HpaI (New England Biolabs) for 2h at 37 C. The fragments were purified using Qiaquick PCR columns (Qiagen), analyzed on an ABI 3130xL genetic analyzer (Applied Biosystems) with peak positions identified by using a set of X-rhodamine (ROX)-labeled MapMarker1000 molecular weight standards (BioVentures). The raw capillary electrophoresis data was processed using Attagraph software (Attagene).
For `O=C(NCc1ncc(C(F)(F)F)cc1Cl)c1c(Cl)cccc1Cl`, the AC50 was 0.799 µM (active).

As to `CCCCCCCCCC=CCC1CC(=O)OC1=O` (stereo not given), the result was inactive. As to `O=C(O)C(F)(F)OC(F)(F)C(F)(F)OC(F)(F)C(F)(F)OC(F)(F)C(F)(F)C(F)(F)C(F)(F)F`, the AC50 was 11.1 µM (active) and 4.38 µM (active). Still for that read-out and setting: as for `CC1=CC(=O)c2ccccc2C1=O`, the figure is 11.1 µM (active).

Turning to `O=C1NS(=O)(=O)c2ccccc21`, the call was inactive and the AC50 was 55.9 µM (active). `O=C(c1ccccc1)c1ccccc1`: the AC50 is 51.4 µM (active) and the outcome was inactive. In the case of `O=S(=O)(O)C(F)(F)C(F)(F)C(F)(F)C(F)(F)C(F)(F)C(F)(F)C(F)(F)C(F)(F)C(F)(F)C(F)(F)F`, the AC50 is 83.7 µM (active) and 40.3 µM (active). For `O=C(OC(=O)C(F)(F)C(F)(F)F)C(F)(F)C(F)(F)F`, the result was inactive. Turning to `Nc1ccc(O)c(C(=O)O)c1`, the molecule was classed as inactive. Same read-out and setting: as for `CCCCCCCCCCCCCCC`, the entry is “inactive”; as for `CCOC=O`, “inactive”.

Consider `NNc1nc(-c2ccc([N+](=O)[O-])cc2)cs1`, for which the outcome was inactive. Consider `C/C=C/C(=O)C1=C(C)CCCC1(C)C`, for which the AC50 is 2.03 µM (active).

`O=C(Nc1cccc([N+](=O)[O-])c1)c1cc2ccccc2cc1O`: the AC50 is 6.79 µM (active). Take `Brc1ccc(Oc2ccc(Br)cc2Br)cc1`: the outcome was inactive. `Cc1ccc(S(=O)(=O)O)cc1`: the AC50 is 26.3 µM (active) and the molecule was called inactive. For `COCN(COC)c1nc(N(COC)COC)nc(N(COC)COC)n1`, the AC50 was 45.3 µM (active). On the same count and under the same terms, the result for `CS(=O)(=O)c1ccc([C@@H](CC2CCCC2)C(=O)Nc2cnccn2)cc1Cl` reads 1.91 µM (active). For `CCC1CO1` (stereo not given), the call was inactive. On the same count and under the same terms, the result for `O=C1OC(=O)c2cc(-c3ccc4c(c3)C(=O)OC4=O)ccc21` reads “inactive”. For `CCCCCCCCCCCC`, the call was inactive and the AC50 is 4.16 µM (active). Take `CCOC(=O)CN[C@@H](C(=O)N1CC[C@H]1C(=O)NCc1ccc(/C(N)=N/O)cc1)C1CCCCC1`: the molecule was classed as inactive. Take `CCOC(C)=O`: the result was inactive. For `Cc1ccccc1OCC(=O)O`, the outcome was inactive. Still for that read-out and setting: the result for `OCC(F)(F)C(F)(F)C(F)(F)C(F)(F)C(F)(F)C(F)(F)C(F)(F)C(F)(F)C(F)(F)C(F)(F)C(F)(F)F` reads “inactive”. For the molecule `C=CC(C)(CCC=C(C)C)OC(C)=O` (stereo not given), the AC50 was 22.8 µM (active).

In the case of `FC(OC(F)(F)C(F)(F)C(F)(F)F)C(F)(F)F` (stereo not given), the molecule was classed as inactive. For `c1cc2cccc3c4cccc5cccc(c(c1)c23)c54`, the outcome was inactive.

Consider `O=C1C=CC(=O)N1c1cccc(N2C(=O)C=CC2=O)c1`, for which the call was inactive. Regarding `CCc1ccccc1O`, the AC50 is 10.8 µM (active). On the same count and under the same terms, as for `CCOC=C(C(=O)OCC)C(=O)OCC`, the figure is 27.6 µM (active); as for `CCC(C)c1ccccc1O` (stereo not given), 27.4 µM (active) and 30.9 µM (active). With `CC1CNCC(C)O1` (stereo not given), the molecule was classed as inactive.

For the molecule `CCC(=O)C=Cc1ccc(OC)cc1`, the AC50 was 26.9 µM (active). `O=CC(F)(F)C(F)(F)C(F)(F)C(F)F`: the call was inactive. On to `CC(C)(C)c1ccc(CCC=O)cc1`, for which the AC50 is 22.3 µM (active).

A word on the AC50: it is the midpoint of the concentration-response curve, whichever way the signal moves.
